# Shown are actives, neighbours in structure and some others; about 0.64% of the full set was active somewhere.
# AI-2 QS modul: Vibrio harveyi AI-2 quorum sensing modulation. AID 2094. Vibrio harveyi JMH597 AI-2 luminescence/OD600 ratio, 9 h; stronger effect = lower value; strain lacks LuxN and CqsS sensors; 0 = neutral-control median. 300,000 tested, 0.4% active. activity change, % at 7.5 µM; in the data active = activity change below about -75%, passing the limit was not always enough; inconclusive = no clear call, values can overlap the other calls;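 note: luminescence divided by OD600 gain over 9 h not by final OD600 alone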
# PDI inh: PDI (human) enzyme inhibition. PDI insulin aggregation turbidity, A650, 90 min. inhibition, % at 10 µM. AID 588391. P07237. 350,000 tested, 0.052% active;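 active = mean inhibition across replicates of 30% or more, whatever share of single replicates reach that level; inconclusive = mean inhibition below 30% while every single replicate reaches 30%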
# Target sequence (P07237 whole entry, looked up): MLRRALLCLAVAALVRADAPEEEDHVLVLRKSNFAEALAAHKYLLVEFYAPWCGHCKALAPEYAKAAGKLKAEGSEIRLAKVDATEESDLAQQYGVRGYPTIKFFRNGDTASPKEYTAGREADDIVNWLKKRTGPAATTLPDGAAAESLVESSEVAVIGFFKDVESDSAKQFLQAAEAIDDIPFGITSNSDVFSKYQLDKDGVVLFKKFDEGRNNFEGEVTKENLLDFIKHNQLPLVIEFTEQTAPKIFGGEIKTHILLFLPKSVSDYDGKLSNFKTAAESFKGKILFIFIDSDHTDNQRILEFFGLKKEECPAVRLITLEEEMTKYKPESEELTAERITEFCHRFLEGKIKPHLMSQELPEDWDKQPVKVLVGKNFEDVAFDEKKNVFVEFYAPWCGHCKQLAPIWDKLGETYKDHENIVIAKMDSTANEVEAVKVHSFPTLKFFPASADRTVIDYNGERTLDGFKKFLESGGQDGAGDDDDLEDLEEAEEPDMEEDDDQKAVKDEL
# ERp5 inh: ERp5 (human) disulfide isomerase inhibition; Q15084; ERp5 insulin aggregation, absorbance 650 nm, 90 min; inhibition, % at 9.99 µM; 350,000 tested, 0.05% active; AID 651711;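 active = mean replicate inhibition above about 25%, with every replicate also reaching it, limit read from the data, passing the limit was not always enough; inconclusive = only one of those two criteria met; inactive = neither criterion met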
# PvdQ inh: P. aeruginosa PvdQ acylase inhibition; purified PvdQ acylase, fluorescence plate reader; inhibition, % at 10 µM; 340,000 tested, 0.063% active; AID 488965; in the data active = inhibition above about 30%, passing the limit was not always enough; inconclusive = no clear call, values can overlap the other calls;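 note: 0% = vehicle neutral wells and 100% = reference inhibitor wells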
# Vif imaging: blocks HIV Vif function; 340,000 tested, 0.35% active; HEK293T cells, Vif self-association by quenched fluorescence, imaging, 24 h; inhibition, % at 7.49 µM; in the data active = inhibition above about 50%, passing the limit was not always enough; inconclusive = no clear call, values can overlap the other calls; inactive = below about 31%
# Active calls of the source: *; ? = inconclusive; / = no result given; + = active, no number.
SMILES,AI-2 QS modul,PDI inh,ERp5 inh,PvdQ inh,Vif imaging
O=C1c2cccc3c([N+](=O)[O-])ccc(c23)C(=O)N1c1ccccn1,5,-4,/,3,113*
COC(=O)c1cc(N2C(=O)C3C(C2=O)C2(C)C=CC3(C)O2)ccc1Cl (stereo not given),-238*,/,/,/,/
O=C(Nc1ccc(F)cc1)N1CC(=O)N2[C@H](CO)[C@H](c3ccc(C#Cc4cccnc4)cc3)[C@H]2C1,/,/,-1,/,/
CCOC(=O)C(C)Sc1nc(C2CC2)cc(C(F)(F)F)c1C#N (stereo not given),-8,-12,/,-6,4
COc1c2ccoc2nc2c(OC)c(OC[C@@H](O)C(C)(C)O)ccc12,/,-3,1,27,57*
O=C(C[C@H]1CC[C@H]2[C@@H](COC[C@H](O)CN2Cc2ccccc2F)O1)N[C@@H]1CCN(Cc2ccccc2)C1,/,/,3,/,/
COc1ccc(CN2C3CCC2CC(NC(=O)c2cc(OC)c(OC)c(OC)c2)C3)cc1 (stereo not given),0,1,2,0,63*
CC(C)C#Cc1ccc2c(c1)O[C@@H](CN(C)C(=O)C1CC1)[C@@H](C)CN([C@@H](C)CO)S2(=O)=O,/,/,61*,/,/
Cc1cccc(C)c1NC(=O)COc1ccc2c(C)c(Cc3ccccc3)c(=O)oc2c1C,21,-3,3,2,53*
C/C=C/c1ccc([C@H]2[C@@H](CO)N(C(=O)C3CC3)[C@H]2CN(C)S(C)(=O)=O)cc1,/,/,-5,/,/
C[C@H](C(=O)N(C)C[C@@H]1OCc2ccccc2-c2ccccc2C(=O)N([C@@H](C)CO)C[C@H]1C)c1ccccc1,/,/,8,/,/
COc1ccc(-c2nc(C#N)c(NCCc3ccccc3)o2)cc1,11,0,0,-5,1
COc1ccc(CNC(=O)C2CCN(C(=O)c3ccc(F)cc3)CC2)cc1OC,/,-6,-10,-16,-10
Cc1ccccc1C(=O)Nc1ccc(N2CCOCC2)nc1,6,4,/,-17,53*
CC(C)c1ccc(NS(=O)(=O)c2ccc3c(c2)NC(=O)CO3)cc1,-85*,-14,-3,-12,-6
CC(=O)c1cc(CC=C(C)C)c(O)c(CC=C(C)C)c1O,14,-3,/,-15,64*
O=C1c2cccc3cccc(c23)C(=O)N1c1nccs1,8,2,/,-8,3
CC(=O)N1CCCCN2[C@H](CO)[C@H](c3ccc(C#Cc4ccccc4F)cc3)[C@@H]2C1,/,/,1,/,/
C/C(=N\Nc1ccc([N+](=O)[O-])cc1)c1ccc(O)cc1,-49,-4,-1,-1,4
CN1CC(=O)N(CC(=O)Nc2ccc(SC(F)F)cc2)C1=O,-86*,-3,4,-13,-3
CC1=CC(C)(C)N(S(=O)(=O)c2ccc(F)cc2)c2ccccc21,14,7,8,-9,-15
CN(C)C=Nc1nonc1-c1ccccc1,13,-2,-6,-7,-5
Cc1cnc(NC2=NCCC2)s1,11,38*,3,-5,2
O=C1NC[C@H](Cc2ccccc2)N(C[C@H]2CCCN2C[C@H](Cc2ccc(O)cc2)N2C[C@H](Cc3ccc(O)cc3)N(CC3CCCCCC3)C(=O)C2=O)C1=O,/,39*,1,-8,/
Cc1cccc(NC(=O)Nc2cc(C)on2)c1,12,-7,/,39*,/
SMILES,AI-2 QS modul,PDI inh,ERp5 inh,PvdQ inh,Vif imaging
CNc1oc(/C=C/c2ccccc2)nc1C#N,7,11,/,-10,1
C=CCNc1sc(C(=O)c2ccc(Br)s2)c(N)c1C#N,7,8,/,-1,111*
Cc1ccc(S(=O)(=O)N(CC(=O)N2CCC(C)CC2)c2ccccc2)cc1,6,2,-1,37*,8
O=C1C(=O)c2cccnc2-c2ncccc21,/,/,6,/,78*
COc1ccc(CN(C)C[C@@H]2Oc3c(NS(=O)(=O)c4cccs4)cccc3C(=O)N([C@@H](C)CO)C[C@@H]2C)cc1,/,/,-10,/,/
O=C(NCc1ccc(OC(F)(F)F)cc1)c1cccc2c1C(=O)c1ccc(N3CCCCC3)cc1S2(=O)=O,/,-5,-2,-9,55*
CO[C@@H](CN(C)S(=O)(=O)c1ccc(F)cc1)[C@H](C)CN([C@@H](C)CO)S(=O)(=O)c1cccc(Cl)c1,/,/,0,/,/
CC(=O)N(C)C[C@H]1Oc2ncc(C#C[C@@H](C)O)cc2C(=O)N([C@@H](C)CO)C[C@H]1C,/,/,4,/,/
C[C@@H]1CN([C@H](C)CO)C(=O)c2cc(-c3ccccc3)cnc2O[C@@H]1CN(C)Cc1ccccn1,/,/,0,/,/
C[C@@H]1CN([C@@H](C)CO)C(=O)c2cc(C3=CCCCC3)cnc2O[C@H]1CN(C)C(=O)c1ccccc1,/,/,0,/,/
COc1cc(NC(=O)NCc2ccco2)ccc1-c1ccc(NC(=O)NCc2ccco2)cc1OC,/,11,-5,-17,90*
COc1cccc(NC(=O)N2CC3(C2)[C@@H](c2ccccc2)[C@@H](CO)N3C(=O)C2CCC2)c1,/,/,-1,/,/
C[C@@H]1CN([C@H](C)CO)C(=O)c2cc(C#CC3CCCCC3)cnc2O[C@@H]1CN(C)S(C)(=O)=O,/,/,8,/,/
COc1ccc(Cc2nnc(SCC(=O)NC3(C#N)CCCCC3)n2N)cc1,18,9,25*,20,1
O=C(Nc1ncc([N+](=O)[O-])s1)c1cccc([N+](=O)[O-])c1,38,2,3,39*,-5
C=CCN1C(=O)/C(=C/c2ccc(-c3ccc(F)cc3)o2)SC1=S,12,-4,3,-11,82*
CCOC(=O)C1(Cc2cccc(F)c2)CCN(Cc2nc(CC)[nH]c2C)CC1,14,2,-3,-7,85*
COc1ccccc1S(=O)(=O)N[C@H]1CC[C@H](CC(=O)NCc2cccc(F)c2)O[C@@H]1CO,/,/,-2,/,/
N#CC1CC(c2ccc([N+](=O)[O-])cc2)=NN1c1ccc([N+](=O)[O-])cc1 (stereo not given),14,-3,3,-9,89*
O=C(COC(=O)c1ccccc1Br)NC1CCCC1,22,0,-1,-7,80*
COC(=O)C[C@@H]1C=C[C@H](NC(=O)c2ccccc2)[C@H](CO)O1,/,/,11,/,/

# From PubChem
